The assay can be described thus: rapamycin-like growth block in BY4741 yeast – BY4741 wild type, TORC1 bypass strain, mechanism study for yeast TOR pathway GFP screen (AID 504456). Particulars: S. cerevisiae BY4741 spot growth rating, 48-72 h, at 30 µM.
Setting [1] is: TORC1 bypass strain growth rating.

This is one part of the list. The source made the active and inactive calls.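 Rule for the calls: active = growth rating at most 1 for wild type yeast while the TORC1 bypass strain still grows fully, rated 3; inactive = the rest.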

Here are results for two compounds from PubChem BioAssay AID504456 (NMMLSC, 2011).

Turning to `CN(C)CCCNc1nc(N)c([N+](=O)[O-])c(Nc2cccc(F)c2)n1`, the growth rating (0-3) is, setting by setting: under setting [1], 3; (stronger effect = lower value) 3 (inactive).

As to `Cc1ccc(-c2nn(C(C)(C)C)c3ncnc(N)c23)cc1`, the growth rating (0-3) under setting [1] is 3 and the growth rating (0-3) (stronger effect = lower value) is 3 (inactive).
